# Compound activity as filed in PubChem.
# SARS PLpro yeast: qHTS of Yeast-based Assay for SARS-CoV PLP; S. cerevisiae expressing SARS-CoV PLpro, growth rescue; Potency, µM (highest dose often 32.9 µM), for inactives: top-dose activity, positive = growth rescue, hits mostly activators; 0.19% of 330,000 active; also: potency is read from the fitted curve at half-maximal effect; 0% is about no effect; nearly all actives have a fitted effect of over 55% in size
# Shiga toxin inh: A qHTS for Small Molecule Inhibitors of Shiga Toxin; 9.2% of 290,000 active; Vero cells, Shiga toxin protein synthesis inhibition reporter; inhibition, % at 38.7 µM; in the data active = inhibition mostly above about 28%, no sharp cut-off; inactive = mostly below about 43%; also: 0% is about no effect
# CHX counter: Cycloheximide Counterscreen for Small Molecule Inhibitors of Shiga Toxin. 12% of 300,000 active. max response, %. cell reporter, cycloheximide protein synthesis inhibition counterscreen; in the data active = max response mostly above about 13%, no sharp cut-off; inactive = mostly below about 14%; also: read at 38.3 µM for the half of the compounds with a filed dose; 0% is about no effect
# Pf growth 96h: Primary qHTS for delayed death inhibitors of the malarial parasite plastid, 96 hour incubation | 6.9% of 320,000 active | P. falciparum luciferase reporter growth, 96 h | Potency, µM (highest dose often 28.7 µM), inactives show at the top dose activity change, negative = inhibition, usual class: inhibitors | AID 504834, 2011; active = well fitted inhibition curve with a large enough effect; inconclusive = small, poorly fitted or top-dose-only effect, or another doubt; inactive = no such curve, though single readings can be large or run the other way; also: potency is read from the fitted curve at half-maximal effect; % is scaled to controls: 0 for no effect and ±100 for the full control effect
#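 Delayed-death screen, second-generation endpoint: infected erythrocytes, 2% hematocrit, 0.05% parasitemia final; 96 hours at 37 C, 5% CO2; luciferase detection reagent; luminescence decrease equals reduced growth.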
# NS1 function inh: qHTS Assay for Inhibitors of Influenza NS1 Protein Function | Potency, µM (doses to about 46.1 µM), for the others: top-dose activity, positive = more growth | 0.4% of 270,000 active | AID 2326, 2010; also: potency is read from the fitted curve at half-maximal effect; actives are rising curves; nearly all actives have a fitted effect of over 50% in size
#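 Compounds were scored for reversing the slow growth caused by influenza A NS1 in S. cerevisiae, measured by optical density at 600 nm. Assay medium contained 2% galactose at pH 6.0; NS1-free yeast of the same strain were the positive control.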
# Pf growth 48h: Primary qHTS for delayed death inhibitors of the malarial parasite plastid, 48 hour incubation; P. falciparum luciferase growth in erythrocytes, 48 h; Potency, µM (titrated, usually from 28.7 µM), for inactives: at the top dose activity change, negative = inhibition, usual class: inhibitors; 5.9% of 310,000 active; active = well fitted inhibition curve with a large enough effect; inconclusive = small, poorly fitted or top-dose-only effect, or another doubt; inactive = no such curve, though single readings can be large or run the other way; also: potency is read from the fitted curve at half-maximal effect; % is scaled to controls: 0 for no effect and ±100 for the full control effect
#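 Erythrocytes infected with P. falciparum carrying an integrated firefly luciferase reporter (2% hematocrit, 0.1% parasitemia final) were exposed to compounds in RPMI 1640 with 0.5% Albumax at 37 C, 5% CO2. Growth inhibition was scored as reduced luminescence.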
# Numbers without * were called inactive; ? = inconclusive; · = no result given; [ ] = remark or other dose. Most compounds without a hit are left out; they make up all but 21% or so of the library. Unless noted, calls follow the shape of the full dose curve.
SMILES,SARS PLpro yeast,Shiga toxin inh,CHX counter,Pf growth 96h,NS1 function inh,Pf growth 48h
N#CCC(=N)N1CCN(c2ccccc2)CC1,-5%,53*,13,?,0%,?
COc1ccc(S(=O)(=O)Nc2ccccc2C(N)=O)cc1OC,3%,-16,3,380%,·,-1%
O=S(=O)(c1cccc(-c2nnc(SCc3nc4ccccc4s3)o2)c1)N1CCOCC1,-1%,128*,97*,-8%,-3%,79%
CN(CC(=O)Nc1ccc(Cl)c(C(F)(F)F)c1)C(=O)CCNC(=O)c1ccco1,2%,·,·,-25%,·,10µM*
Cc1ccc(N(CC(=O)Nc2ccc(Br)c(C)c2)S(=O)(=O)c2c(C)[nH]c(=O)[nH]c2=O)cc1,5%,-4,-4,?,17%,5%
CCOc1ccc2nc(NC(=O)CSc3cn[nH]n3)sc2c1,-2%,149*,34*,-25%,10%,84%
COc1ccc(CN2C[C@H]3CCCN3c3cc(Br)ccc3S2(=O)=O)cc1,0%,·,·,·,·,·
CC(C)(C)c1ccc(C(=O)Nc2ccc(F)cc2)s1,-3%,71*,40*,5%,6%,31%
Cc1cccc(OCCCC(=O)NNC(=O)c2ccncc2)c1,-3%,·,·,1%,·,28%
CS(=O)(=O)c1nc(S(=O)(=O)c2ccc(Cl)cc2)c(NCc2ccccn2)s1,-1%,-13,-9,32%,·,?
O=C(CCc1ccccc1)Nc1ccc(S(=O)(=O)N2CCCC2)cc1,1%,-1,-2,8.3µM*,1%,?
O=C(O)[C@H]1CCCN1C(=O)c1ccccc1N1C(=O)[C@@H]2Cc3c([nH]c4ccccc34)C(c3cccc(Cl)c3)N2C1=O (some centres not stated),2%,-2,-3,?,?,?
COc1ccc(Cc2nnc(NC(=O)c3ccc(F)cc3)s2)cc1OC,5%,·,1,-21%,6%,?
COc1cccc(CC2(CO)CCCN(Cc3cc4ccccc4[nH]3)C2)c1 (configuration not stated),-2%,-5,1,?,-3%,?
Cc1ccc(NC(=O)CS(=O)c2ccccc2N)c(C)c1 (configuration not stated),2%,35,38*,52%,0%,111%
COc1ccc(NC(=S)N2CCC(c3ccccc3)C2)cc1 (configuration not stated),-5%,84*,40*,10%,-12%,0%[0.00184 µM]
O=C(CN1CCCC1)Nc1sc2c(c1C(=O)Nc1ccc(Br)cc1)CCC2,2%,1,-3,?,6%,12µM*
CC(=O)c1cc(F)c(N2CCCCCC2)cc1C,24%,16,-2,?,5%,-23%
O=C(CCNC(=O)c1ccc(Br)cc1)Nc1nccs1,0%,22,19*,-1%,·,0%
O=[N+]([O-])c1ccccc1Sc1nccn1Cc1ccccc1,23%,-11,-5,3.3µM*,-15%,7%
COc1ccc(CCNc2cc(N3CCN(C(=O)c4ccccc4F)CC3)ccc2[N+](=O)[O-])cc1OC,-6%,-9,1,15%,6%,?
CCOC(=O)c1ccc2[nH]c(C)cc(=O)c2c1,-1%,18,14,8%,-6%,?
CCOc1cc2[nH]c(=O)n(CCC(=O)N3CCN(c4ccccc4OC)CC3)c(=O)c2cc1OCC,3%,-11,-4,12µM*,2%,?
N/C(=N\OC(=O)c1ccc(Cl)cc1Cl)c1ccccn1,-4%,-20,-8,2%,-55%,-18%
Cc1c(C(=O)Oc2cccc3cccnc23)cccc1[N+](=O)[O-],-4%,171*,41*,?,·,?
SMILES,SARS PLpro yeast,Shiga toxin inh,CHX counter,Pf growth 96h,NS1 function inh,Pf growth 48h
Cc1ccccc1N1CCN(C2=NC(=O)/C(=C\c3cccs3)S2)CC1,-37%,104*,78*,10µM*,-7%,?
O=C(CCCCCN1C(=O)c2cccc3cccc(c23)C1=O)NO,·,49,11,·,·,·
O=S(=O)(NCC1CCC(NS(=O)(=O)c2c(F)cccc2F)CC1)c1ccc2c(c1)OCCO2 (configuration not stated),-11%,·,·,?,·,?
O=C1CCCc2[nH]c3cccc(/C(=C/c4ccccc4)c4ccccc4)c3c21,2%,1,-3,12µM*,14%,-16%
O=C(OCCCOC(=O)c1ccc(Br)o1)c1ccc(Br)o1,3%,·,·,56%,·,11%
O=C(CSc1nnc(-c2ccc(C(F)(F)F)cn2)o1)Nc1cccc(Cl)c1,3%,56,17*,55%,2%,115%
Cc1cccc(NC(=S)N/N=C2\CC(C)(C)Oc3ccc(O)cc32)c1,?,-7,-1,?,10%,?
CC(=O)Nc1cnc2ccccc2n1,-2%,-4,2,-13%,-1%,6%
COc1ccc2nc(N3CCCC3)[nH]c2c1,1%,29,19*,·,0%,61%
Cc1onc(-c2ccccc2)c1C(=O)NC(=S)NNC(=O)c1ccc(O)cc1,1%,38,7,?,?,?
COc1ccc(N2CCN(C(=O)COc3ccc4ccccc4c3)CC2)cc1,4%,-5,-1,9.3µM*,7%,4%
S=c1nc[nH]c2c1ncn2Cc1ccco1,·,·,·,·,0%,·
CC(C)c1ccc(NC(=O)CSc2n[nH]c(=O)n2Cc2ccco2)cc1,1%,3,8,13µM*,-7%,?
CNc1nc(N/N=C/c2ccc([N+](=O)[O-])cc2)nc(Nc2ccccc2)n1,-58%,17,0,?,27%,3.3µM*
CC(=O)OC(c1nc2ccccc2c(=O)n1C1CC2(OC1=O)c1ccccc1N1C(=O)C(C)(C)N(O)C12)C(C)C (configuration not stated),0%,-3,2,10µM*,-8%,2.1µM*
CCOC(=O)c1cn(CC(=O)Nc2ccccc2C(=O)OCC)nn1,-4%,18,-2,-9%,-10%,0%
CNC(=O)c1ccc(-n2nc(C)cc2-c2ccccc2)cc1,2%,22,-1,?,18%,1.7µM*
